# Laboratory results reported in PubChem BioAssay (Tox21).
# Values without a mark were called inactive. Inconclusive results are not listed. A call without a number means that no potency is given here. Calls of active or inactive are those of the source. Unless noted, calls come from the whole dose curve; as a rule, active = well fitted curve in the direction sought with a large enough effect in the repeat runs; inconclusive = weak or mixed curves; inactive = no such curve, though single readings can be large; an effect the other way counts as inactive or inconclusive.
# Legend:
# [1] = qHTS assay to identify small molecule antagonists of the sonic hedgehog signaling (Shh) pathway (AID 1259369; calls by dose curve; note: nearly all actives have a fitted effect of over 45% in size; note: potency is the fitted concentration of half-maximal effect)
# Outline: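 Read-out is luminescence from a firefly luciferase gene controlled by the Gli1 response element, in 3T3Gli1-Luc cells pre-incubated 4hr then exposed to compounds and conditioned medium for 24hr.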
# [2] = molecular target: Estrogen receptor beta (Homo sapiens) (UniProt Q92731); assay: qHTS assay to identify small molecule agonists of the estrogen receptor beta (ER-beta) signaling pathway (AID 1259377; active = well fitted activation curve with a large enough effect in the signal ratio in the repeat runs, not every such curve was filed as active; the % refers to the signal ratio)
# Sequence of Estrogen receptor beta (Homo sapiens) (Q92731 whole entry, looked up): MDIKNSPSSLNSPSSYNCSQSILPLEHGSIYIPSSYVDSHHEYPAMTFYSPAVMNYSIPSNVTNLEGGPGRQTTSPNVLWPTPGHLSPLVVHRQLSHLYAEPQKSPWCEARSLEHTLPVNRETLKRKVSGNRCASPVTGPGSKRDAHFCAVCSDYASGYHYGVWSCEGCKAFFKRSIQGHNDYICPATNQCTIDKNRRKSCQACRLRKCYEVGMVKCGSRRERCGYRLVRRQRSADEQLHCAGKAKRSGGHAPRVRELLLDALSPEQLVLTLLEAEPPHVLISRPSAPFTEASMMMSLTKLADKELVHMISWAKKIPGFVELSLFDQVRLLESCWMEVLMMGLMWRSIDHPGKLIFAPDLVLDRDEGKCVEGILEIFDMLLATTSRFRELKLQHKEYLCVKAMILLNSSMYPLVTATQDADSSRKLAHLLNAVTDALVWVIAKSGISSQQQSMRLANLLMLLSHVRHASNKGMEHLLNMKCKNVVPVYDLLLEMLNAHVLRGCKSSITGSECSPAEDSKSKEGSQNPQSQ
# Outline: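 Ratiometric beta-lactamase FRET read-out came after 2 h substrate loading at room temperature. It followed 16 h compound treatment at 37C of GripTite HEK293T cells carrying a UAS-bla reporter, plated in 2% charcoal-stripped FBS medium.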
# [3] = molecular target: Estrogen receptor beta (Homo sapiens) (UniProt Q92731); assay: qHTS assay to identify small molecule antagonists of the estrogen receptor beta (ER-beta) signaling pathway (AID 1259378; active = well fitted inhibition curve with a large enough effect in the signal ratio in the repeat runs, not every such curve was filed as active; the % refers to the signal ratio; note: potency is the fitted concentration of half-maximal effect)
# Outline: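 ER-beta-UAS-bla HEK293T (GripTite) cells in 2% charcoal-stripped FBS medium were preincubated 6 hr at 37C, dosed with compound, then stimulated with 1 nM E2 (final) for 16 hr; beta-lactamase reporter read by B/G FRET fluorescence after 2 hr substrate loading.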
# [4] = qHTS assay to identify small molecule agonists of the androgen receptor (AR) signaling pathway in the presence of an antagonist - cell viability counter screen (AID 1259379);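 note: MDA-kb2 human breast cancer cells carrying an MMTV luciferase reporter; series mostly up to about 92 µM; nearly all actives have a fitted effect of over 25% in size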
# Outline: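 Each compound was tested at 15 concentrations on MDA-kb2 cells in the presence of 3.0uM nilutamide. Viability was measured by CellTiter-Fluor fluorescence after a 16 hr incubation at 37C in a CO2-free atmosphere.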
# [5] = qHTS assay to identify small molecule agonists of the estrogen receptor beta (ER-beta) signaling pathway - cell viability counter screen (AID 1259380); note: nearly all actives have a fitted effect of over 30% in size
# Outline: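 Compounds dissolved in DMSO were pin-transferred onto ER-beta-UAS-bla HEK293T cells that had settled 6 hr, and exposure ran 16 hr at 37C. Following the reporter read, CellTiter-Glo luminescence after 30 min at room temperature indicated cytotoxicity.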
# [6] = qHTS assay to identify small molecule antagonists of the estrogen receptor beta (ER-beta) signaling pathway - cell viability counter screen (AID 1259382); note: series mostly up to about 92 µM; nearly all actives have a fitted effect of over 55% in size
# Outline: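 CellTiter-Glo ATP luminescence measured after the LiveBLAzer read in the same wells; ER-beta-UAS-bla HEK293T cells, 16 hr compound treatment with 1nM 17-beta-estradiol agonist at 37C, 5% CO2.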
# [7] = qHTS assay to identify small molecule agonists or antagonists of the thyroid stimulating hormone receptor (TSHR) signaling pathway - wild type cell line counter screen (AID 1259384; calls by dose curve)
# Outline: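 Wild-type HEK293 cells were plated 18 h at 37 C/5% CO2, pin-dosed with compound plus Ro20-1724 medium, held 30 min at room temperature, then given cAMP-d2 and anti-cAMP-cryptate; fluorescence was read after 1 h. Fifteen concentrations, triplicate.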
# [8] = molecular target: Thyrotropin receptor (Homo sapiens) (UniProt P16473); assay: qHTS assay to identify small molecule antagonists of the thyroid stimulating hormone receptor (TSHR) signaling pathway (AID 1259385; calls by dose curve; note: nearly all actives have a fitted effect of over 20% in size)
# Sequence of Thyrotropin receptor (Homo sapiens) (P16473 whole entry, looked up): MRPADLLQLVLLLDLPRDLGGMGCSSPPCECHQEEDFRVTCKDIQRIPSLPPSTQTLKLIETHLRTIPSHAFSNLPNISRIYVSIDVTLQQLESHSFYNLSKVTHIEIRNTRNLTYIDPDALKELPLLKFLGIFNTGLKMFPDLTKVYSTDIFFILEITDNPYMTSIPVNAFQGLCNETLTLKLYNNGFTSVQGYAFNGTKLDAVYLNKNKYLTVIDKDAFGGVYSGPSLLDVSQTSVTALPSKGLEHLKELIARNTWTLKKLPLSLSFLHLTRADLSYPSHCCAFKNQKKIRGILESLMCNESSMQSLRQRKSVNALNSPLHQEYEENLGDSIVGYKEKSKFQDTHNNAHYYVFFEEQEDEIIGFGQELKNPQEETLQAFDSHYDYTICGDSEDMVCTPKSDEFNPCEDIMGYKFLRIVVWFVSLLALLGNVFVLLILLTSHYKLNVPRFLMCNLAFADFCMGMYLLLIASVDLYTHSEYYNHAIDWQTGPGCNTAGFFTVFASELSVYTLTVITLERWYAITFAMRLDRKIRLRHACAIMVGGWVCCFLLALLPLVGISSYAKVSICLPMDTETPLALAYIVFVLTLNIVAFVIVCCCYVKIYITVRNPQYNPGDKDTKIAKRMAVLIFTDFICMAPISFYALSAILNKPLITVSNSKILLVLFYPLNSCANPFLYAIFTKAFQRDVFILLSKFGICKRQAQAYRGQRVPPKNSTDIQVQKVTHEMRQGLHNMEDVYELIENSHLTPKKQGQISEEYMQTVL
# Outline: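 TSHR-HEK293 cells were plated and held 18 h at 37C/5% CO2, then given compound plus Ro20-1724 and stimulated with TSH at 1.5 ng/mL final. After 30 min at room temperature, cAMP was detected with cAMP-d2/anti-cAMP-cryptate (1 h) by fluorescence.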
# [9] = qHTS assay to identify small molecule agonists of the estrogen receptor alpha (ER-alpha) signaling pathway in the presence of an antagonist - cell viability counter screen (AID 1259386);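 note: series mostly up to about 92 µM; cells exposed to compounds for 22 h at 37 °C before the viability read; nearly all actives have a fitted effect of over 30% in size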
# Outline: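 Using estrogen-depleted VM7Luc4E2 cells, the 15-concentration compound series was applied together with 10.0nM ICI-182,780 and incubated 22hr at 37C/5% CO2. Cell viability was then scored by CellTiter-Fluor.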
# [10] = molecular target: Progesterone receptor (Homo sapiens) (UniProt P06401); assay: qHTS assay to identify small molecule agonists of the progesterone receptor (PR) signaling pathway (AID 1346784; calls by dose curve; note: nearly all actives have a fitted effect of over 30% in size)
# Sequence of Progesterone receptor (Homo sapiens) (P06401 whole entry, looked up): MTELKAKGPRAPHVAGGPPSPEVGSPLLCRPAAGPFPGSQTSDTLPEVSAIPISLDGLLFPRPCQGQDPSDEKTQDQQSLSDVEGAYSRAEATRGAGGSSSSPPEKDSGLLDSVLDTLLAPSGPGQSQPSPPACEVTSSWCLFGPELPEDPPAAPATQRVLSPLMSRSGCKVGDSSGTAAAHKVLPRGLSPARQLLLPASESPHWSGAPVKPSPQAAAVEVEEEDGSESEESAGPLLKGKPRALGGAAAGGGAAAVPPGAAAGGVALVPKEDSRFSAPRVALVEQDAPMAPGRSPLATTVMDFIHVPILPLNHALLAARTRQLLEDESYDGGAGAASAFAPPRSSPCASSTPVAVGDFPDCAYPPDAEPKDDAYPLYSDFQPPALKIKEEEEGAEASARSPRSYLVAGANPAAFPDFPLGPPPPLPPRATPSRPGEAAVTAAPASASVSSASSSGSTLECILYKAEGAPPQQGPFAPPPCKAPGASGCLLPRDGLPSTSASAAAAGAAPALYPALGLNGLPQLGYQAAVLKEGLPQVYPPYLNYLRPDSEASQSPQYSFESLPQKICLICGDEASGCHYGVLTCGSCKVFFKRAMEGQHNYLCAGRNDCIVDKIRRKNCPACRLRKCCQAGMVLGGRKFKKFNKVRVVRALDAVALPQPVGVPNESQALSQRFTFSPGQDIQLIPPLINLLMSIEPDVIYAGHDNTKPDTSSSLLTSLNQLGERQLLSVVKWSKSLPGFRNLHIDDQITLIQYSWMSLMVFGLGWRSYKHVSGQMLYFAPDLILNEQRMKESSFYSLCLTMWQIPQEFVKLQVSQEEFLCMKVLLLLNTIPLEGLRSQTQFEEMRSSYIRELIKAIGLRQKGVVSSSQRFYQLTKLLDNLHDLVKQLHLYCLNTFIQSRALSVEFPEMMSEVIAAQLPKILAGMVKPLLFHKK
# Outline: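 Agonist qHTS: compounds pinned onto 3,000 PR-UAS-bla HEK 293T cells per well in charcoal-stripped serum medium, 16hr at 37C, then beta-lactamase activity measured by LiveBLAzer FRET fluorescence after 2 hours at room temperature.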
# [11] = molecular target: Progesterone receptor (Homo sapiens) (UniProt P06401); assay: qHTS assay to identify small molecule antagonists of the progesterone receptor (PR) signaling pathway (AID 1346795; active = well fitted inhibition curve with a large enough effect in the signal ratio in the repeat runs, not every such curve was filed as active; the % refers to the signal ratio; note: potency is the fitted concentration of half-maximal effect)
# Outline: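 Antagonist mode with agonist R5020 at 1 nM final and 16 hr incubation at 37C. Reporter was beta-lactamase driven by UAS in HEK293T (PR-UAS-bla), 2% charcoal-stripped serum; signal from LiveBLAzer FRET substrate, 2 hr at room temperature.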
# [12] = qHTS assay to identify small molecule antagonists of the progesterone receptor (PR) signaling pathway - cell viability counter screen (AID 1346798); note: series mostly up to about 92 µM; nearly all actives have a fitted effect of over 50% in size
# Outline: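 Cytotoxicity read as CellTiter-Glo luminescence (30 min, room temperature) in the same wells as the beta-lactamase readout. HEK293T PR-UAS-bla cells in charcoal-stripped 2% FBS received compound and R5020, then 16 h at 37C, 5% CO2.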
# [13] = qHTS assay to identify small molecule agonists of the progesterone receptor (PR) signaling pathway - cell viability counter screen (AID 1346799; calls by dose curve; note: nearly all actives have a fitted effect of over 45% in size)
# Outline: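 Cytotoxicity measured by CellTiter-Glo luminescence (30 min, RT) in the same wells as the PR beta-lactamase agonist read. Those HEK293T cells had 16 h compound treatment at 37 C in 2% charcoal-stripped FBS medium.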
# [14] = qHTS assay to identify small molecule antagonists of the TGF-beta/Smad signaling pathway - cell viability counter screen (AID 1346824); note: nearly all actives have a fitted effect of over 50% in size
# Outline: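 SBE-bla HEK 293T cells were plated overnight at 37 C, then given compounds in DMSO plus TGF-beta1 (added as 0.25 ng/mL solution) for 5 hr. After the bla read, CellTiter-Glo was added to the same wells and luminescence read after 30 min at room temperature.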
# [15] = qHTS assay to identify small molecule agonists of the TGF-beta/Smad signaling pathway - cell viability counter screen (AID 1346829); note: top concentration of the series differs between compounds; nearly all actives have a fitted effect of over 45% in size
# Outline: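 Here the cytotoxicity of library compounds is measured in SBE-bla HEK 293T cells treated for 5 hr, using CellTiter-Glo added to wells already read for the beta-lactamase reporter.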
# [16] = qHTS assay to identify small molecule agonists of the TGF-beta/Smad signaling pathway (AID 1346859; active = well fitted activation curve with a large enough effect in the signal ratio in the repeat runs, not every such curve was filed as active; the % refers to the signal ratio; note: series mostly up to about 77 µM)
# Outline: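 Fluorescence (ex 405 nm; em 460 and 530 nm) was read 2 h after LiveBLAzer FRET substrate at RT. The preceding compound treatment of overnight-plated SBE-bla HEK293T cells lasted 5 h at 37 C.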
# [17] = molecular target: Thyrotropin-releasing hormone receptor (Homo sapiens) (UniProt P34981); assay: qHTS assay to identify small molecule antagonists of the thyrotropin-releasing hormone receptor (TRHR) signaling pathway (AID 1346877; active = well fitted inhibition curve with a large enough effect in the repeat runs, not every such curve was filed as active; note: series mostly up to about 51 µM)
# Sequence of Thyrotropin-releasing hormone receptor (Homo sapiens) (P34981 whole entry, looked up): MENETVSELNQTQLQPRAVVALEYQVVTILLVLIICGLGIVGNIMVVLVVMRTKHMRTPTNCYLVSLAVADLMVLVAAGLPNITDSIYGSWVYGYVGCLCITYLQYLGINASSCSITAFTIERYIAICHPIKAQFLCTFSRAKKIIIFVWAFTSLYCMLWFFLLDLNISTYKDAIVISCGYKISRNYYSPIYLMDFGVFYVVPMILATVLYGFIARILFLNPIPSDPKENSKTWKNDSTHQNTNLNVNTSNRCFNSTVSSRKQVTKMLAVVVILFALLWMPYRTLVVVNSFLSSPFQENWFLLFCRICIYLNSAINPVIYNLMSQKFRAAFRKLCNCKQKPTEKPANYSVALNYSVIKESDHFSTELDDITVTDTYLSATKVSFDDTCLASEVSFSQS
# Outline: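 Calcium signal in dye-loaded TRHR/HEK293 cells; compounds added 5 min before TRH (1 nM final); fluorescence monitored 3 min at 1 s steps.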
# [18] = molecular target: Thyrotropin-releasing hormone receptor (Homo sapiens) (UniProt P34981); assay: qHTS assay to identify small molecule agonists of the thyrotropin-releasing hormone receptor (TRHR) signaling pathway (AID 1346891; calls by dose curve; note: series mostly up to about 58 µM)
# Outline: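 Agonist-mode intracellular calcium readout: kinetic fluorescence over 3 min at 1 s intervals after compound addition to TRHR-HEK293 cells (18 h seeded, 2 h dye-loaded at 37 C). Fifteen concentrations, triplicates.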
# [19] = molecular target: Estrogen receptor (Homo sapiens) (UniProt P03372); assay: qHTS assay to identify small molecule agonists of the estrogen receptor alpha (ER-alpha) signaling pathway in the presence of an antagonist (AID 1259383; calls by dose curve; note: top concentration of the series differs between compounds; nearly all actives have a fitted effect of over 15% in size)
# Sequence of Estrogen receptor (Homo sapiens) (P03372 whole entry, looked up): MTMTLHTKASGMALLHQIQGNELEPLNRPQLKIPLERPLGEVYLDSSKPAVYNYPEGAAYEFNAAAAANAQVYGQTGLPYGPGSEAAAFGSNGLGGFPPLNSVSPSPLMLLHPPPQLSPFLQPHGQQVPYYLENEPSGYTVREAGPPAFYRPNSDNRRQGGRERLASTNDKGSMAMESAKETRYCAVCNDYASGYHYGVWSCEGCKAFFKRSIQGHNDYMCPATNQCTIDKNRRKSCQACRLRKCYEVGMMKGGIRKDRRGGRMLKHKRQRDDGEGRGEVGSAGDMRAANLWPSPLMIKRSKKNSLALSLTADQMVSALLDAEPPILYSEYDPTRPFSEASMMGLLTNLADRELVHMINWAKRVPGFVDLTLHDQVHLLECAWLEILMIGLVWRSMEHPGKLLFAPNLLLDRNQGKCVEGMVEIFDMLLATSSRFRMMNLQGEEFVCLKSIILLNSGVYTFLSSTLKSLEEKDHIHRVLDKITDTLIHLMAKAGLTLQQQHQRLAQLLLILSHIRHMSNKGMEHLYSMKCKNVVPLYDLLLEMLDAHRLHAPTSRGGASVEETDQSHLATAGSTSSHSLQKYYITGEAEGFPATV
# Outline: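 Luminescent ERE-luciferase reporter, VM7Luc4E2 cells (endogenous ER-alpha); 10.0nM ICI-182,780 final; 15-point compound titration; 22hr at 37C; ONE-Glo, 30min RT.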
# [20] = molecular target: Androgen receptor (Homo sapiens) (UniProt P10275); assay: qHTS assay to identify small molecule agonists of the androgen receptor (AR) signaling pathway in the presence of an antagonist (AID 1259381; calls by dose curve; note: nearly all actives have a fitted effect of over 15% in size)
# Sequence of Androgen receptor (Homo sapiens) (P10275 whole entry, looked up): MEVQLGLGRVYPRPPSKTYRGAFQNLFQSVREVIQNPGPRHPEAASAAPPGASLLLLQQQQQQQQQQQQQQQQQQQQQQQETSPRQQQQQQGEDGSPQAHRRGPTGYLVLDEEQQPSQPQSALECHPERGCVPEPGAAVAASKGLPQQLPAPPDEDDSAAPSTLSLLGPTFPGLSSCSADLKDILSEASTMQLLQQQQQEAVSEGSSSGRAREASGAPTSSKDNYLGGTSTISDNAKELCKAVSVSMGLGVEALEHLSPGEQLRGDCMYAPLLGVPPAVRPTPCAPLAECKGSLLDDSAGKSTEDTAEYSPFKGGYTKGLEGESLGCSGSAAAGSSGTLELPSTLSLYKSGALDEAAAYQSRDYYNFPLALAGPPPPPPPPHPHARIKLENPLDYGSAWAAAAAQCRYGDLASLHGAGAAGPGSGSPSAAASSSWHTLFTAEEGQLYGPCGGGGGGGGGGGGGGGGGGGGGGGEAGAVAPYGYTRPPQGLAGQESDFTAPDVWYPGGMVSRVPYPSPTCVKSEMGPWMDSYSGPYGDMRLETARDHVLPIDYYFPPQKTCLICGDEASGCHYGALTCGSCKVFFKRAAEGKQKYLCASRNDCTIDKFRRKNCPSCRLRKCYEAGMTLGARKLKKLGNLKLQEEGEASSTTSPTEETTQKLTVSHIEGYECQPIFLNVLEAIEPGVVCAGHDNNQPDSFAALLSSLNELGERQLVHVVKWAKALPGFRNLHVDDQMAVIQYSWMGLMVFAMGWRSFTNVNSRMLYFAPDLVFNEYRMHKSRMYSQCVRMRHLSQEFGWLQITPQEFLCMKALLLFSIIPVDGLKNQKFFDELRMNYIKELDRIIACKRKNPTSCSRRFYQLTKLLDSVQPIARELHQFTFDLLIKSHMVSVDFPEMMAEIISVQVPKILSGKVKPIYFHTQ
# Outline: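 Plated MDA-kb2 cells (3,000/well) were pre-incubated 5hr, given nilutamide (3.0uM final) or buffer, then dosed with compounds in DMSO at 15 concentrations. Luciferase activity was quantified by luminescence after 16hr at 37C.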
structure (smiles),measurement,setting,value
C=CC(=O)OC,Potency,[1],inactive
same,Potency,[2],inactive
same,Potency,[3],inactive
same,Potency,[4],inactive
same,Potency,[5],inactive
same,Potency,[6],inactive
same,outcome,[7],inactive
same,Potency,[8],inactive
same,Potency,[9],inactive
same,Potency,[10],inactive
same,Potency,[11],inactive
same,Potency,[12],inactive
same,Potency,[13],inactive
same,Potency,[14],inactive
same,Potency,[15],inactive
same,outcome,[16],inactive
same,Potency,[17],inactive
same,Potency,[18],inactive
CC1C(=O)C[C@]2(C(C)C)C[C@H]12 (some centres undefined),Potency,[1],inactive
same,Potency,[2],inactive
same,Potency,[3],inactive
same,Potency,[4],inactive
same,Potency,[5],inactive
same,Potency,[6],inactive
same,outcome,[7],inactive
same,Potency,[8],inactive
same,Potency,[9],inactive
same,Potency,[10],inactive
same,Potency,[11],inactive
same,Potency,[12],inactive
same,Potency,[13],inactive
same,Potency,[14],inactive
same,Potency,[15],inactive
same,outcome,[16],inactive
ClCCCCBr,Potency,[1],inactive
same,Potency,[2],inactive
same,Potency,[3],inactive
same,Potency,[4],inactive
same,Potency,[5],inactive
same,Potency,[6],inactive
same,outcome,[7],inactive
same,Potency,[8],inactive
same,Potency,[9],inactive
same,Potency,[10],inactive
same,Potency,[11],inactive
same,Potency,[12],inactive
same,Potency,[14],inactive
same,Potency,[15],inactive
same,outcome,[16],inactive
same,Potency,[17],inactive
same,Potency,[18],inactive
CCCCN=C=O,Potency,[1],inactive
same,Potency,[2],inactive
same,Potency,[3],inactive
same,Potency,[4],inactive
same,Potency,[5],inactive
same,outcome,[7],inactive
same,Potency,[8],inactive
same,Potency,[9],inactive
same,Potency,[10],inactive
same,Potency,[11],inactive
same,Potency,[13],inactive
same,Potency,[14],inactive
same,Potency,[15],inactive
same,outcome,[16],inactive
same,Potency,[17],inactive
COc1cc(Cl)c(OC)cc1Cl,Potency,[1],inactive
same,Potency,[2],inactive
same,Potency,[3],inactive
same,Potency,[4],inactive
same,Potency,[5],inactive
same,Potency,[19],inactive
same,Potency,[9],inactive
same,Potency,[10],inactive
same,Potency,[11],inactive
same,Potency,[12],inactive
same,Potency,[13],inactive
same,Potency,[14],inactive
same,Potency,[15],inactive
same,outcome,[16],inactive
same,Potency,[17],inactive
Nc1nc(N)nc(N)n1,Potency,[1],inactive
same,Potency,[2],inactive
same,Potency,[3],inactive
same,Potency,[4],inactive
same,Potency,[5],inactive
same,Potency,[6],inactive
same,outcome,[7],inactive
same,Potency,[8],inactive
same,Potency,[9],inactive
same,Potency,[10],inactive
same,Potency,[11],inactive
same,Potency,[12],inactive
same,Potency,[13],inactive
same,Potency,[14],inactive
same,Potency,[15],inactive
same,outcome,[16],inactive
same,Potency,[17],inactive
O=C1CN=C(c2ccccc2)c2cc(Cl)ccc2N1CC1CC1,Potency,[1],51 µM (active)
same,Potency,[2],inactive
same,Potency,[3],28.7 µM (active)
same,Potency,[4],inactive
same,Potency,[5],inactive
same,Potency,[9],inactive
same,Potency,[10],inactive
same,Potency,[11],11.4 µM (active)
same,Potency,[14],inactive
same,Potency,[15],inactive
same,outcome,[16],inactive
same,Potency,[17],inactive
same,Potency,[18],inactive
CO[C@@H]1[C@H](OC(=O)NC(=O)CCl)CC[C@]2(CO2)[C@H]1[C@@]1(C)O[C@@H]1CC=C(C)C,"activity change, negative = inhibition",[1],-6.49% [at 19 µM]
same,activation,[2],-2.62% [at 19 µM]
same,"activity, negative = inhibition",[3],-21.4% [at 19 µM]
same,"activity change, negative = cytotoxicity",[4],-2.66% [at 19 µM]
same,activation,[20],-3.01% [at 19 µM]
same,"activity change, negative = cytotoxicity",[6],-10.8% [at 19 µM]
same,activation,[19],-0.438% [at 19 µM]
same,cAMP activity change,[7],2.97% [at 18.9 µM]
same,"activity change, negative = inhibition",[8],0.358% [at 19 µM]
same,"activity change, negative = cytotoxicity",[9],-1.81% [at 19 µM]
same,"activity change, negative = inhibition",[11],6.82% [at 18.9 µM]
same,"activity change, negative = cytotoxicity",[12],-12.2% [at 18.9 µM]
same,"activity change, negative = cytotoxicity",[13],-29% [at 19 µM]
same,"viability change, negative = cytotoxic",[14],3.4% [at 15.8 µM]
same,"activity change, negative = cytotoxicity",[15],8.28% [at 15.8 µM]
same,activation,[16],3.24% [at 15.8 µM]
same,"activity, negative = inhibition",[17],4.68% [at 10.5 µM]
same,activation,[18],-0.27% [at 11.8 µM]
